Source: PubChem BioAssay AID372 (MTDP, 2006)
The campaign covered roughly 100,000 compounds. About 770 (0.77%) were called active. Shown is part of a subset that was picked to be rich in actives. Unmarked numbers belong to inactive results. Cut-off read from the data, not from the text of the source: active = inhibition above about 50%; inactive = the rest.

biological target: Gag-Pol polyprotein (Human immunodeficiency virus type 1 group M subtype B (isolate HXB2)) (UniProt P04585); test: RNase H inhibition, HIV 1 Gag Pol polyprotein, FRET biochemical assay, screening (AID 372); details: HIV-1 RT RNase H, FRET RNA/DNA substrate fluorescence; at 10 µM; stronger effect = higher value

Row | Compound | inhibition
1 | O=C(N/N=C/c1ccc(F)cc1)c1ccc(Cl)c(Cl)c1 | 4%
2 | CCSCCOC(=O)C1=C(C)NC2=C(C(=O)CC(c3cccs3)C2)C1c1ccc(C)s1 (stereo not drawn) | 11%
3 | O=C(Nc1ccc2oc(-c3ccc(F)cc3Cl)nc2c1)c1cc(Cl)ccc1Cl | 18%
4 | CCOc1ccc(C(=O)Nc2ccc3oc(-c4ccc(CC)cc4)nc3c2)cc1[N+](=O)[O-] | 16%
5 | O=C1c2ccccc2CCC1C1(O)C(=O)Nc2ccc(Br)cc21 (stereo not drawn) | 2%
6 | CCOC(=O)C1=C(C)N=c2s/c(=C\c3ccc(-c4cccc([N+](=O)[O-])c4)o3)c(=O)n2C1c1ccc(C)cc1 (stereo not drawn) | 19%
7 | O=C1/C(=C/c2ccc([N+](=O)[O-])cc2)C=C(c2ccccc2)N1c1ccc(O)cc1 | 54% (active)
8 | COc1ccc(CCNC(=O)COc2ccc(Cl)cc2Br)cc1OC | 54% (active)
9 | O=C(CN1C(=O)C2C3CCC(C3)C2C1=O)Nc1ccccc1 (stereo not drawn) | 14%
10 | Nc1cccc(-c2nc3cc(Cl)cc(Cl)c3o2)c1 | 55% (active)
11 | O=C(/C=C/c1cccc([N+](=O)[O-])c1)Nc1ccc2oc(-c3ccccc3)nc2c1 | 31%
12 | COc1cc(C)cc2oc(=O)c(Cc3ccccc3)c(C)c12 | 22%
13 | CCOC(=O)C1=C(O)/C(=C/c2cc(OC)c(O)c(OC)c2)SC1=Nc1ccccc1 | 13%
14 | Cc1c(N2C(=O)S/C(=C\c3ccc([N+](=O)[O-])cc3)C2=O)c(=O)n(-c2ccccc2)n1C | 3%
15 | COc1cc(C(=O)N/C(=C/c2ccc(Br)cc2)C(=O)NC(C)C(=O)O)cc(OC)c1OC (stereo not drawn) | 3%
16 | CCOC(=O)c1sc(NC(=O)c2ccc(Br)o2)c(C(N)=O)c1C | 0%
17 | COc1cc(N2Cc3ccccc3C2)ccc1/C=C1\C(=O)NC(=O)N(Cc2ccco2)C1=O | 51% (active)
18 | CCOC(=O)c1sc(NC(=O)COc2ccccc2C)c(C(=O)OCC)c1C | 19%
19 | O=C(Nc1ccc2ccccc2c1)c1ccccc1Cl | 3%
20 | O=C(NC(=S)Nc1cccc(-c2nc3ncccc3o2)c1)c1cccc(Cl)c1 | 23%
21 | O=C(N/N=C/c1ccc(Cl)c([N+](=O)[O-])c1)c1cc(O)cc(O)c1 | 3%
22 | C=CCn1cc(/C=c2\sc3n(c2=O)C(c2ccc(OC)cc2)C(C(=O)OCC)=C(C)N=3)c2ccccc21 (stereo not drawn) | 15%
23 | CSCCOC(=O)C1=C(C)NC(=O)NC1c1ccc([N+](=O)[O-])cc1 (stereo not drawn) | 22%
24 | CCOc1ccc2ccccc2c1/C=N/NC(=O)CN1CCOCC1 | 9%

Row | Compound | inhibition
25 | O=C(Nc1ccccc1I)c1ccc(C(=O)Nc2ccccc2I)cc1 | 0%
26 | Cc1ccc(-n2nc3ccc(NC(=O)c4ccc([N+](=O)[O-])cc4)cc3n2)cc1Cl | 53% (active)
27 | OCc1ccc(-c2cccc(Cl)c2)o1 | 28%
28 | Cc1ccc(-c2nc3ccccc3c(=O)[nH]2)cc1 | 7%
29 | Cc1cccc(OCCOC(=O)Nc2ccc(Cl)c(Cl)c2)c1 | 46%
30 | O=Cc1cc(Cl)c(OCc2ccc([N+](=O)[O-])cc2)c(Cl)c1 | 25%
31 | O=S(=O)(Nc1nc2ccccc2s1)c1cccc2cccnc12 | 8%
32 | O=C(N=Nc1c(O)n(CN2CCCCC2)c2ccccc12)c1ccncc1 | 0%
33 | O=[N+]([O-])c1ccc(-c2ccco2)c(Cl)c1 | 14%
34 | Cc1ccc2nc(-c3ccc(NC(=O)Cc4ccccc4)cc3)sc2c1 | 52% (active)
35 | COc1ccc(-c2cccc(=O)o2)cc1 | 0%
36 | O=C1/C(=C\c2ccc(-c3ccccc3[N+](=O)[O-])o2)SC(=S)N1C1CCS(=O)(=O)C1 (stereo not drawn) | 23%
37 | COc1ccc(C(=O)Nc2ccc3oc(-c4ccc(OC)c(Cl)c4)nc3c2)cc1Cl | 30%
38 | O=C(N/N=C/c1cccc(O)c1O)c1ccc(O)cc1 | 32%
39 | Cc1nn(CC(=O)Nc2sc3c(c2C#N)CCCC3)c(C)c1[N+](=O)[O-] | 8%
40 | CCOc1ccc(NC(=O)c2c(NC(=O)C(C)(C)C)sc3c2CCCC3)cc1 | 13%
41 | CN(C(=O)c1ccc(Cl)cc1Cl)c1ccccc1 | 1%
42 | COc1ccc(NC(=O)c2c(NC(=O)c3ccco3)sc(-c3ccccc3)c2C)cc1 | 12%
43 | COC(=O)C1=C(C)NC(=O)/C1=C\c1ccccc1 | 8%
44 | CCOc1ccc(C(=O)NC(=S)Nc2cc(-c3nc4ccc(C)cc4o3)ccc2Cl)cc1 | 29%
45 | O=C1NC(=Nc2cccc(Cl)c2Cl)S/C1=C\c1ccccc1 | 12%
46 | Brc1ccc(Nc2nc3ccccc3nc2Nc2ccc(Br)cc2)cc1 | 55% (active)
47 | C#CCSc1nc(C)cc(C)c1C#N | 13%
48 | CCCOC(=O)CSc1nc(C)cc(C)c1C#N | 10%
